Bioassay records as filed in PubChem BioAssay.
Rab9 promoter act – activators of Rab9 promoter | Huh7 Rab9 promoter-luciferase reporter, luminescence, 24 h | Potency, µM (titrated, usually from 9.22 µM), without a hit: at the top dose activation, negative = inhibition, most hits filed as activators | 320,000 tested, 2.8% active; note: % of control where 0% means no effect; nearly all actives have a fitted effect of over 60% in size
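Quantitative HTS format; Huh7 Rab9-luciferase reporter cells (1500/well) receive compound 2 h post-plating, incubate 24 h at 37 °C, then get luciferase reagent for 10 min before luminescence reading.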
ELG1 genotoxic – inducers of genotoxicity in HEK293T ELG1-luciferase cells; HEK293T ELG1-luciferase reporter, luminescence, 16 h; Potency, µM (doses to about 46 µM), for inactives: at the top dose activity change, positive = activation, usual class: activators; 330,000 tested, 1.3% active; note: % of control where 0% means no effect; nearly all actives have a fitted effect of over 60% in size
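Cells (2,000/well) expressing the ELG1-luciferase fusion are dosed by pin tool and kept 16 hr at 37 °C, 5% CO2. Signal comes from ONE-Glo luciferase reagent after 30 min at room temperature.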
FLuc modulator – firefly luciferase modulation, counter-screen for miR-21 project. AID 588342. Potency, µM (highest dose often 57.5 µM), for the others: top-dose activity change, negative = inhibition, hits mostly inhibitors. purified FLuc, Km substrates, luminescence inhibition. 360,000 tested, 6.9% active;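 note: plate controls were vehicle for no effect and reference inhibitor for full effect; nearly all actives have a fitted effect of over 55% in size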
Target sequence (P08659 whole entry, looked up): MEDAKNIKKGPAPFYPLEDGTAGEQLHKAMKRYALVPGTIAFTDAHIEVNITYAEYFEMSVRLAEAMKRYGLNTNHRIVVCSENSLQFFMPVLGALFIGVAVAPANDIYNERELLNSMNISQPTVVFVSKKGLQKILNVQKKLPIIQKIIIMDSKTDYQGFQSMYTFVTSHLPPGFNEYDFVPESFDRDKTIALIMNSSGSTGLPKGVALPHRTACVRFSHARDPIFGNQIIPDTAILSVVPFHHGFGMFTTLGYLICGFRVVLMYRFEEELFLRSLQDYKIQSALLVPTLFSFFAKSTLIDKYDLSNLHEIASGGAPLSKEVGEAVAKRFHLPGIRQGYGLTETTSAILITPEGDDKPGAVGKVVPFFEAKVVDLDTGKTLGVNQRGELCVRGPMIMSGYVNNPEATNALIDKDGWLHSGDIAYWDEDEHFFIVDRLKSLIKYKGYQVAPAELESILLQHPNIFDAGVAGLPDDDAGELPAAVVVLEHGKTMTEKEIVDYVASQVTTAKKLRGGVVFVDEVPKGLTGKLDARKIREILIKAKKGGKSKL
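Purified P. pyralis luciferase, 10 nM final, with Km-level 10 uM D-luciferin and 10 uM ATP in 50 mM Tris acetate pH 7.5, 10 mM Mg acetate, 0.01% Tween-20, 0.05% BSA; 6-point qHTS titration about 60 µM downward; luminescence read.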
NPC1 prom act – activators of NPC1 promoter | Huh7 NPC1 promoter luciferase reporter, 24 h | Potency, µM (series often up to 9.22 µM), for the others: at the top dose activation, most hits filed as activators | 320,000 tested, 2.4% active | AID 485313; note: % of control where 0% means no effect; nearly all actives have a fitted effect of over 60% in size
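Stably transfected Huh7 (NPC1 promoter→luciferase), 1500 cells/well in Opti-MEM + 10% FBS, 2 h settle, then compound 24 h at 37 °C. Luminescence after 10 min with Amplite reagent.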
SMN2 splice enh – enhancers of SMN2 splice variant expression; HEK293 SMN2-luciferase splicing reporter, luminescence, 30-36 h; Potency, µM (highest dose often 46.1 µM), for the others: at the top dose activity change, positive = activation, most hits filed as activators; 210,000 tested, 2.8% active; AID 1458; note: % of control where 0% means no effect; nearly all actives have a fitted effect of over 55% in size
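HEK293 cells carry an SMN2 […]–luciferase reporter in which exon 7 inclusion puts luciferase in frame. Cells were plated 10-12 h before compound addition, then incubated 30-36 h at 37C. ONE-Glo luminescence was read; sodium butyrate at 4.5 mM final served as control.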
ELG1 repair inh – ELG1-dependent DNA repair inhibition. Potency, µM (doses to about 46.1 µM), without a hit: at the highest dose activity change, negative = inhibition, most hits filed as inhibitors. 330,000 tested, 2.3% active. AID 504467. HEK293T ELG1-luciferase reporter, luminescence, 16 h; DNA damage induced by 5-fluorouridine; note: % is set by controls: 0 for no effect and ±100 for the full control effect; nearly all actives have a fitted effect of over 55% in size
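Reporter activity after DNA damage by 5-fluorouridine is monitored. Compound-treated cells incubate 16 hr at 37 °C, then ONE-Glo is added for 30 min before luminescence reading.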
* hit, by the source's call; ? = inconclusive; . = no result given; [ ] = dose if it differs, or a comment. Rows were chosen to be rich in hits. Some 9.3% of all compounds tested hit in one or more screens of this group. Calls come from the whole dose curve; as a rule, active = well fitted curve in the direction sought with a large enough effect; inconclusive = small, poorly fitted or top-dose-only effect, or another doubt; inactive = no such curve, though single readings can be large; an effect the other way counts as inactive or inconclusive. Potency is the fitted concentration of half-maximal effect.

SMILES	Rab9 promoter act	ELG1 genotoxic	FLuc modulator	NPC1 prom act	SMN2 splice enh	ELG1 repair inh
O=C(N/N=C/c1cccnc1)c1sc2ccccc2c1Cl	10.9%	8.0%	19µM*	0.4%	.	-0.9%
Cc1cc(Nc2ncc(Cl)cc2Cl)n(-c2ccccc2)n1	-6.2%	7.2%	-5.2%	-1.7%	-21.0%	23.7%
Cc1nc(C)c(-c2csc(Nc3ccc(S(N)(=O)=O)cc3)n2)s1	-1.6%	3.4%	-3.9%	-7.9%	.	?
CC(=O)COc1ccc2c3c(c(=O)oc2c1)CCCC3	-2.5%	28.8%	-1.5%	3.1%	-19.2%	?
CC(/C=C/c1ccccc1)=N\Nc1nc(-c2ccccc2)cs1	-3.6%	-8.0%	3.6%	-4.0%	-22.9%	1.0%
O=C(Nc1ccc(F)cc1F)NC1CCCCCCC1	?	?	12µM*	?	.	?
CC1CCC(C(C)C)C(OC(=O)Cn2c(-c3ccc(Cl)cc3)[n+](C)c3ccccc32)C1 (centres undefined)	-25.5%	-8.5%	5.7%	-25.4%	.	?
CC(=O)c1oc2ccccc2c1N	0.4%	0.5%	5.8%	15.1%	5.0%	15.3%
c1ccc(Nc2cccc(Nc3ccccc3)c2)cc1	23.4%	?	15.1µM*	23.9%	22.3%	?
CCOC(=O)Cc1c(C)nc2c(-c3ccc(Cl)cc3)cnn2c1C	-0.9%	4.8%	26.9µM*	1.4%	-5.9%	7.8%
Cc1nn(-c2ccc(N3CCCCC3)nn2)c(C)c1CCC(=O)Nc1ccccc1F	?	-0.1%	19µM*	?	.	?
O=C(COc1ccc2ccccc2c1Br)N1CCN(c2ccccn2)CC1	-2.5%	-5.4%	-10.4%	-4.3%	-35.9%	?
O=C(N/N=C/c1cc([N+](=O)[O-])ccc1O)c1ccc(COc2ccc3c(c2)CCC3)o1	?	0.4%	-0.7%	-31.2%	.	6.51µM*
O=C(Nc1ccc2c(c1)OCCO2)c1cccs1	1.58µM*	16.4µM*	5.36µM*	2.82µM*	6.31µM*	?
Oc1nc(Nc2ccc(F)cc2)sc1/C=C1\C=Nc2ccccc21	17.5%	-0.7%	?	14.0%	.	?
Cc1[nH]c2ccccc2c1/C=N/Nc1nc2ccccc2[nH]1	18.3%	?	4.26µM*	?	.	?
CC(Oc1ccc(Cl)cc1Cl)C(=O)Nc1ncccn1 (centres undefined)	4.7%	8.9%	?	6.3%	2.6%	?
CCOc1cccc(-c2cc(C(=O)Nc3ccon3)c3ccccc3n2)c1	3.0%	-6.0%	?	-4.9%	.	13µM*
O=C(OCCN1CCOCC1)c1ccc(O)cc1	8.3%	-0.8%	-4.8%	1.1%	.	-15.7%
Cc1cc(NC(=O)c2ccco2)ccc1NC(=O)Cc1cccs1	11.5%	12.7%	15.1µM*	14.1%	17.9%	?
CCCN1CCN(C(=O)c2ccccc2-c2nc3ccccc3s2)CC1	-1.1%	0.3%	1.3%	2.0%	10.3%	9.4%
Cn1c(=O)cc(OCCCC(=O)NC2CCCC2)c2ccccc21	-2.4%	?	0.7%	-2.7%	15.8µM*	?
Cn1c(N)c(C(=O)COC(=O)c2ccc(Cl)c(S(=O)(=O)N3CCCC3)c2)c(=O)n(C)c1=O	5.6%	0.0%	14.7%	1.6%	.	?
Cn1nnnc1Sc1ncnc2scc(-c3ccc(C(F)(F)F)cc3)c12	2.5%	-13.9%	-0.5%	-3.0%	.	6.51µM*
CCN(C(=O)CN1C(=O)COc2ccc(S(=O)(=O)N3CCOCC3)cc21)c1cccc(C)c1	.	.	1.6%	.	.	.
CC(C)(C)c1ccc(C(=O)Nc2ccc(-c3nc4cc(Cl)ccc4o3)cc2)cc1	.	.	-1.1%	.	-11.8%	.
COc1ccc(NC(=O)c2oc3ccccc3c2NC(=O)Cc2ccc(F)cc2)c(OC)c1	.	.	-1.1%	.	-5.7%	.
